Sampled rows, rich in hits. Any-hit rate of the full collection: about 6.5%.
FMDV inh = antivirals against foot and mouth disease virus | Potency, µM (titrated, usually from 57.9 µM), without a hit: at the highest dose activity change, negative = inhibition, actives largely listed as inhibitors | FMDV antiviral cell-based qHTS | actives 1.2% (n = 410,000); calls by dose curve; tested in HEK293T cells; further: read-out not given here; potency means the concentration at half of the fitted maximal effect; nearly all actives have a fitted effect of over 45% in size
Vaccinia Venus = vaccinia inhibition (Venus reporter). Vaccinia virus Venus reporter expression, fluorescence. Potency, µM (highest dose often 36.5 µM), for inactives: at the highest dose activity change, negative = inhibition, actives largely listed as inhibitors. actives 0.46% (n = 330,000); calls by dose curve; tested in A549 cells; further: potency means the concentration at half of the fitted maximal effect; nearly all actives have a fitted effect of over 30% in size
LASV entry inh = Lassa virus entry inhibition; AID 540256; Lassa virus pseudotype entry inhibition, cell reporter; actives 1.2% (n = 300,000); Potency, µM (titrated, usually from 37.9 µM), without a hit: top-dose activity change, negative = inhibition, hits mostly inhibitors; calls by dose curve; tested in HEK293 cells; further: potency means the concentration at half of the fitted maximal effect; nearly all actives have a fitted effect of over 50% in size
Marburg entry inh = Marburg virus entry inhibition. Marburg virus pseudotyped entry inhibition, cell reporter. Potency, µM (doses to about 37.8 µM), inactives show top-dose activity change, negative = inhibition, most hits filed as inhibitors. actives 1.8% (n = 300,000). AID 540276; calls by dose curve; tested in HEK293 cells; further: potency means the concentration at half of the fitted maximal effect
VACV mCherry inh = inhibitors of vaccinia virus infection (mCherry reporter signal); AID 720579; Potency, µM (series often up to 36.5 µM), for inactives: at the top dose activity change, negative = inhibition, actives largely listed as inhibitors; actives 0.63% (n = 310,000); Vaccinia virus mCherry reporter infection, fluorescence; calls by dose curve; tested in A549 cells; further: potency means the concentration at half of the fitted maximal effect; nearly all actives have a fitted effect of over 35% in size
HCMV antiviral = blocks human cytomegalovirus replication; HFF cells, HCMV-luciferase reporter, 72 h; stronger effect = lower value; activity change, negative = inhibition, % at 57.5 µM; actives 4.5% (n = 410,000); AID 1259415; in the data active means activity change below about -60%; inconclusive means no clear call, values can overlap the other calls; inactive means above about -39%
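After 16 h attachment at 37C, HFF cells received test compound and HCMV-luciferase (1 PFU/cell); reporter luminescence read 72 h later, data normalized against buffer-only and known inhibitor Salinomycin.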
* marks the source's active call; other numbers are inactive results; i = inactive; ? = inconclusive; / = not tested or not shown; [ ] = another dose, or the depositor's remark. On the % scale 0 is the no-effect control and ±100 the full control effect.

SMILES	FMDV inh	Vaccinia Venus	LASV entry inh	Marburg entry inh	VACV mCherry inh	HCMV antiviral
Cc1cc(S(=O)(=O)N2CCN(Cc3noc(CCC(=O)N4CCCCC4)n3)CC2)ccc1F	-4%	-6%	8%[46.1 µM]	/	-10%	-110*
CCCN1C(=O)C(Cc2nc3ccccc3c(=O)n2CC)c2cc(Br)ccc21 (configuration not stated)	-1%	-4%[7.34 µM]	-27%[46.1 µM]	-25%[46.1 µM]	-4%[7.34 µM]	-73*
CCOC(=O)c1cnn(-c2ccc(Cl)cc2)c1C1CCN(C(=O)OC(C)(C)C)CC1	?	-29%	3.3µM*	?	?	-24
CC[N+](C)(CC)CCC/C(=N/O)C(O)(c1ccccc1)c1ccccc1	7%	0%	1%	-17%[46.1 µM]	i	-65*
CN(C)S(=O)(=O)c1ccc(-c2csc(N/N=C/c3ccc(O)cc3)n2)cc1	14µM*	?	7.1µM*	7.3µM*	?	?
CC(=O)Oc1ccc2c(c1)CC[C@@H]1[C@@H]2CC[C@]2(C)[C@@H](O)CC[C@@H]12	-7%	-9%	/	/	i	/
COCCN1C(=O)NC(c2ccccc2)C(C(=O)OC)=C1C (configuration not stated)	/	/	/	8%[14.2 µM]	/	/
COc1ccc(CNC(=O)C2CCCN(Cc3nc(-c4cccc(C)c4)oc3C)C2)cc1 (configuration not stated)	25µM*	/	?	?	/	0
N#Cc1c(C(F)(F)F)cc(-c2cccs2)nc1SCC(=O)Nc1cccc(Cl)c1	1%	-20%	4%[46.1 µM]	20%[46.1 µM]	-18%	-22
Cc1ccc(C(=O)c2oc3ccccc3c2NC(=O)c2cc(-c3ccccc3O)n[nH]2)cc1	-26%	-17%	-22%	-23%	-21%	-63*
CN(C)CCCNC(=O)/C(=C\c1ccc(-c2cccc([N+](=O)[O-])c2)o1)NC(=O)c1ccccc1	-22%	-3%	-26%	?	?	-66*
Cc1ccc2nc(N=C(N)N)nc(C)c2c1	?	-20%	-13%	?	i	-89*
N#CN=c1snc(-c2ccccc2Cl)n1-c1ccccc1Cl	/	?	/	/	11µM*	/
Cc1ccc(C(=O)N2CCN(C3c4cccc5cccc(c45)C3NS(=O)(=O)c3ccccc3)CC2)cc1 (configuration not stated)	-30%	-29%	13µM*	11µM*	/	-18
COc1ccc(-c2cnc3c(NC=O)cc(-c4cccc(NS(C)(=O)=O)c4)cn23)cc1OC	-22%	8.9µM*	/	/	6.3µM*	125
FC(F)(F)C1CCC(c2nnc(C3CCCCN3)c(C3=NCCCC3)n2)NC1 (configuration not stated)	/	/	/	16%	/	/
COc1ccc(COc2cc(-c3cccc(OC)c3)nc3ccc(NC(=O)c4cccnc4)cc23)cc1	-27%	-29%	15µM*	-21%	-2%	82
CC1=NOC(=O)/C1=C\c1ccc(-c2cccc(Cl)c2)o1	40µM*	-40%	?	?	?	/
Cc1cc(-c2ccc(C)c(S(=O)(=O)NCCc3ccco3)c2)on1	43%	/	/	/	/	2
CCOC(=O)/C=C/[C@@H](C)NC(=O)C(F)(F)F	/	/	/	/	/	-22
O=S1(=O)CCOC[C@H](c2ccccc2)N1Cc1ccc(Cl)c(Cl)c1	/	-20%	/	/	i	/
Cc1cc(NC(=O)COc2ccc(N(C)S(=O)(=O)c3ccccc3)cc2)no1	-21%	-2%	-6%	3%	-7%	8
Clc1cccc(-n2ncc3c(N4CCCCCC4)ncnc32)c1	-17%	6%	?	/	3%	?
Cc1ccc(Nc2cc(C(=O)NC3CCCC3)c3ccccc3n2)cc1C	?	-13%	-24%[46.1 µM]	/	-15%	-9
O=C(/C=C/c1ccco1)Nc1ccc(Oc2ccc(Cl)cc2)cc1	?	?	?	?	?	-68*
SMILES	FMDV inh	Vaccinia Venus	LASV entry inh	Marburg entry inh	VACV mCherry inh	HCMV antiviral
FC(F)(F)c1nc(N2CCCC2)ncc1-c1nnnn1-c1ccc(Cl)cc1	?	?	?	?	?	-65*
O=C(Nc1nnc(-c2ccccc2)o1)c1ccc(Cl)cc1	8%	-6%	?	13µM*	-6%	21
CCCCn1c(SCC(=O)N2c3ccccc3CCc3ccccc32)nc2c1c(=O)n(C)c(=O)n2C	?	-10%	-4%	?	i	5
COC(=O)c1ccccc1NC(=O)CNC(=O)c1ccco1	-19%	-5%	8%	2%	/	-72*
CCCCc1c(-c2ccccc2OC)ncn1Cc1cccc(-c2ccccc2)c1	?	?	/	/	-21%	?
N#C/C(=C/c1ccc(N2CCCC2)c([N+](=O)[O-])c1)c1nc2ccccc2[nH]1	4%	/	7%	15%	/	10
NC(Cc1ccc(N(CCCl)CCCl)cc1)C(=O)O (configuration not stated)	12%	-11%	2.9µM*	5.8µM*	i	/
CCOC(=O)c1ccc([N+](=O)[O-])c(CS(=O)(=O)c2ccc(Cl)cc2)c1	-16%	/	/	/	/	5
COc1cc(-c2nc(C)cnc2C)cc2c1OCCN(C(=O)Cn1nc(-c3ccccc3)c3ccccc3c1=O)C2	3%	6%	/	/	-5%	/
COc1ccc(C(=O)/C=C/c2cn(CC(O)CN3CCCCCC3)c3ccccc23)cc1OC (configuration not stated)	-20%	-21%	?	?	?	-91*
S=c1[nH]nc(C2CC2c2ccc(Cl)cc2)n1-c1ccc(Cl)cc1 (configuration not stated)	-12%	?	16µM*	-21%	-27%	25
CCOC(=O)c1nnc(-c2cccs2)nc1Oc1ccc(Cl)cc1	28µM*	-23%	5%	2%[46.1 µM]	-24%	34
O=S(Cc1ccc(Cl)cc1)CC(O)(c1ccccc1)c1ccccc1 (configuration not stated)	11%	/	15%	3%	/	28
O=C(Cc1ccccc1)N1CCN(c2ccc([N+](=O)[O-])cc2)CC1	?	/	/	1%	/	-64*
CC(C)C(=O)NC(c1cccc([N+](=O)[O-])c1)c1c(O)ccc2ccccc12 (configuration not stated)	39%	-8%	10%	-23%[46.1 µM]	-8%	3
Cc1ccc(C)n1C1C(=O)N(Cc2ccc(C(C)C)cc2)c2ccccc21 (configuration not stated)	/	/	/	/	/	18
O=C(CSc1nnc(-c2ccc(F)cc2)o1)Nc1ccc(S(=O)(=O)N2CCCC2)cc1	-13%	5%	2%	-7%	-12%	57
Cc1ccc(/C=N/NC(=O)c2c(-c3ccccc3)noc2C)c(O)c1	/	/	/	/	/	-110*
